Values joined by “and” are separate entries in the source; they are usually repeats but may differ in a detail not shown here. Equal entries are not always repeated. The whole screen tested about 5,500 compounds, of which about 2,000 (36%) were called active. About 18% were inconclusive and are not listed. No stated cut-off is given here; in the data, active means normalized growth mostly below about 0.91 (no sharp cut-off); inconclusive means no clear call, values can overlap the other calls; inactive means mostly above about 0.92. The list shows a part of the results.
Test: chemical genetic growth profiling, strain panel (AID 1159580);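 further: tested at 20 µM; growth read once vehicle control cultures reached saturation at 30 °C; 1 = growth at the plate median or of vehicle wells; lower values mean less growth of the strain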
Details: S. cerevisiae deletion strains, growth OD

Measured: normalized growth

CN(C)[C@@H]1C(=O)C(C(N)=O)=C(O)[C@@]2(O)C(=O)C3=C(O)c4c(O)cccc4[C@@](C)(O)[C@H]3[C@H](O)[C@@H]12
inactive: locus YAL013W, strain DEP1, active compounds read low 1.01 | locus YAL021C, strain ccr4, active compounds read low 1.02 | locus YAL026C, strain drs2, active compounds read low 1.01 | locus YAL030W, strain snc1, active compounds read low 1 | locus YBL061C, strain skt5, active compounds read low 1.02 | locus YBR009C, strain hhf1, active compounds read low 1.01 | locus YBR021W, strain FUR4, active compounds read low 0.99 | locus YBR023C, strain chs3, active compounds read low 1.02 | locus YBR171W, strain sec66, active compounds read low 1.02 | locus YBR229C, strain ROT2, active compounds read low 1 | locus YBR231C, strain swc5, active compounds read low 0.991 | locus YBR279W, strain paf1, active compounds read low 1.02 | locus YCL011C, strain gbp2, active compounds read low 1.01 | locus YCL016C, strain dcc1, active compounds read low 1.01 | locus YCL029C, strain bik1, active compounds read low 0.998 | locus YCL061C, strain MRC1, active compounds read low 1.01 | locus YCL069W, strain vba3, active compounds read low 1.02 | locus YCR088W, strain abp1, active compounds read low 1.02 | locus YDL005C, strain med2, active compounds read low 1.02 | locus YDL035C, strain GPR1, active compounds read low 1 | locus YDL040C, strain nat1, active compounds read low 1.03 | locus YDL074C, strain BRE1, active compounds read low 1.01 | locus YDL101C, strain DUN1, active compounds read low 1.01 | locus YDL134C, strain PPH21, active compounds read low 0.995 | locus YDL185W, strain tfp1, active compounds read low 0.988 | locus YDL192W, strain arf1, active compounds read low 0.998 | locus YDR001C, strain nth1, active compounds read low 1.02 | locus YDR069C, strain doa4, active compounds read low 1 | locus YDR101C, strain arx1, active compounds read low 1.01 | locus YDR137W, strain rgp1, active compounds read low 0.975 | locus YDR150W, strain NUM1, active compounds read low 1.01 | locus YDR159W, strain sac3, active compounds read low 1.05 | locus YDR162C, strain NBP2, active compounds read low 0.992 | locus YDR195W, strain ref2 1.01 | locus YDR297W, strain sur2, active compounds read low 1.02 | locus YDR318W, strain mcm21, active compounds read low 0.999 | locus YDR334W, strain swr1, active compounds read low 1.01 | locus YDR335W, strain msn5, active compounds read low 1.02 | locus YDR388W, active compounds read low 1 | locus YDR392W, strain spt3, active compounds read low 1.02 | locus YDR502C, strain sam2, active compounds read low 0.994 | locus YEL003W, strain gim4, active compounds read low 1.01 | locus YEL037C, strain rad23, active compounds read low 1.02 | locus YEL061C, strain CIN8 (second series), active compounds read low 1.01 | locus YEL061C, strain CIN8, active compounds read low 1 | locus YER015W, strain faa2, active compounds read low 1.01 | locus YER016W, strain bim1, active compounds read low 1 | locus YER110C, active compounds read low 1 | locus YER111C, strain swi4, active compounds read low 1.01 | locus YER155C, strain BEM2 (second series), active compounds read low 0.995 | locus YER155C, strain BEM2, active compounds read low 1.01 | locus YER167W, strain BCK2, active compounds read low 1.01 | locus YFR010W, strain ubp6, active compounds read low 1 | locus YGL078C, strain dbp3, active compounds read low 0.984 | locus YGL086W, strain mad1, active compounds read low 0.982 | locus YGL167C, strain pmr1, active compounds read low 1.01 | locus YGL173C, strain kem1, active compounds read low 1 | locus YGL227W, strain vid30, active compounds read low 1.04 | locus YGL240W, strain doc1, active compounds read low 1.01 | locus YGL248W, strain PDE1, active compounds read low 1 | locus YGL253W, strain hxk2, active compounds read low 1.02 | locus YGR078C, strain PAC10, active compounds read low 1 | locus YGR135W, strain pre9, active compounds read low 0.987 | locus YGR252W, strain gcn5, active compounds read low 0.967 | locus YHR013C, strain ard1, active compounds read low 1 | locus YHR027C, strain rpn1, active compounds read low 1.02 | locus YHR030C, strain SLT2, active compounds read low 1 and 0.979 | locus YHR079C, strain IRE1 (second series), active compounds read low 0.992 | locus YHR079C, strain IRE1, active compounds read low 0.98 | locus YHR094C, strain hxt1, active compounds read low 0.999 | locus YHR129C, strain ARP1, active compounds read low 1.01 | locus YHR142W, strain chs7, active compounds read low 1.05 | locus YHR200W, strain rpn10, active compounds read low 1 | locus YIL066C, strain RNR3, active compounds read low 1 | locus YIL073C, strain SPO22, active compounds read low 1.02 | locus YIL125W, strain kgd1, active compounds read low 0.998 | locus YIR030C, strain dcg1, active compounds read low 0.997 | locus YJL092W, strain hpr5, active compounds read low 1.02 | locus YJL095W, strain BCK1 (second series), active compounds read low 1.02 | locus YJL095W, strain BCK1, active compounds read low 0.987 and 0.979 | locus YJL115W, strain asf1, active compounds read low 1.03 | locus YJL129C, strain trk1, active compounds read low 1.05 | locus YJL134W, strain LCB3, active compounds read low 1.01 | locus YJL154C, strain vps35, active compounds read low 1.04 | locus YJL164C, strain tpk1, active compounds read low 0.997 | locus YJL166W, strain qcr8, active compounds read low 1.03 | locus YJL168C, strain set2, active compounds read low 0.998 | locus YJL187C, strain SWE1 (second series), active compounds read low 1.01 | locus YJR043C, strain POL32, active compounds read low 0.992 | locus YJR066W, strain TOR1, active compounds read low 0.928

— PubChem BioAssay AID1159580 (chemical genetic matrix, 2015)
